# Test results: PubChem BioAssay (NCI)
# About 79,000 compounds went through this panel and 15% of them were active in at least one assay; those are over-represented in the sample as a whole. A number with no mark means an inactive call. Active and inactive are the calls of the source. Cut-off read from the data, not from the text of the source: active = growth inhibition above about 70%; inactive = the rest.
# How the values were obtained:
# [1] = NCI Yeast Anticancer Drug Screen. Data for the rad50 strain (AID 155);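 note: 0% = growth of vehicle-only cultures of the same strain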; conditions: S. cerevisiae rad50 strain growth inhibition; at 50.0 µM; stronger effect = higher value
# How it was run: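 Readout: growth inhibition relative to vehicle-treated cultures. Compound exposure was carried out in a genetically defined yeast strain deficient in DNA damage repair.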
# [2] = NCI Yeast Anticancer Drug Screen. Data for the mec2-1 strain (AID 157); conditions: S. cerevisiae mec2-1 strain, at 50.0 µM, stronger effect = higher value
# How it was run: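 Using mec2-1 yeast: add compound, measure growth, express inhibition versus vehicle-treated cultures.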
# [3] = NCI Yeast Anticancer Drug Screen. Data for the sgs1 mgt1 strain (AID 161);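 note: 0% = growth of cultures given vehicle only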; conditions: S. cerevisiae sgs1 mgt1 strain, at 50.0 µM, stronger effect = higher value
# How it was run: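 This yeast growth screen uses a strain with defined DNA-repair lesions; compound-treated growth is compared with vehicle-treated growth.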
# [4] = NCI Yeast Anticancer Drug Screen. Data for the cln2 rad14 strain (AID 165);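 note: 0% = growth equal to vehicle treated cultures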; conditions: S. cerevisiae cln2 rad14 strain, at 50.0 µM, stronger effect = higher value
# How it was run: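 Yeast strain cln2 rad14, bearing defects in cell cycle control and DNA repair, serves as the test system; values reflect growth inhibition compared with vehicle.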
# [5] = NCI Yeast Anticancer Drug Screen. Data for the bub3 strain (AID 167); conditions: S. cerevisiae bub3 mutant strain, at 50.0 µM, stronger effect = higher value
# How it was run: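 Readout: yeast growth inhibition, expressed relative to vehicle-only wells. The test organism is a mutant strain from a panel with lesions in DNA repair or checkpoint genes.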
# [6] = NCI Yeast Anticancer Drug Screen. Data for the mlh1 rad18 strain (AID 175); conditions: S. cerevisiae mlh1 rad18 strain growth inhibition; at 50.0 µM; stronger effect = higher value
# How it was run: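 Steps: expose repair-defective yeast to compound; measure growth; express inhibition against vehicle-treated controls.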
SMILES,growth inhibition [1],growth inhibition [2],growth inhibition [3],growth inhibition [4],growth inhibition [5],growth inhibition [6]
CCc1cc2c(cc1C(=O)CCN1CCCC1)C(C)(C)CCC2(C)C,99.5% (active),99.7% (active),98.5% (active),99.5% (active),99.5% (active),99.8% (active)
c1ccc(P(CCNCCP(c2ccccc2)c2ccccc2)c2ccccc2)cc1,-16%,11.8%,8.6%,10.3%,2.25%,6.75%
CCCSc1nnc(SCCC)c2[nH]cnc12,0.85%,-5.45%,0.95%,-22.3%,2.4%,-8.7%
CCCC(=O)OCC(O)CO (stereo unspecified),12.2%,1.5%,1.3%,18.5%,4.1%,18.6%
CCOC(=O)C1C2CC3C(CC21C)C3(C)C (stereo unspecified),-6.1%,-6.65%,-12.9%,-2.5%,-20.6%,1%
Cc1cc(C)c(C(=O)OCCN(C)C)c(C)c1,10.8%,2%,9.9%,-5.25%,0.5%,-0.6%
O=C1CCC2(C=Nc3ccccc32)C2Cc3ccccc3N12 (stereo unspecified),-27.3%,-11.8%,-6.8%,3.75%,8.05%,-29.7%
S=C(Nc1ccc2c(c1)Cc1ccccc1-2)Nc1ccc2c(c1)Cc1ccccc1-2,25.8%,18.9%,-39.7%,-12.7%,27%,31%
CNC(=O)OCc1c(COC(=O)NC)c(C)n(-c2ccc(F)cc2)c1C,30.1%,14.8%,4.55%,0.5%,50.3%,-12.2%
CN(C)CCSCC(=O)N1c2ccccc2Sc2ccccc21,-7.7%,-8.5%,-5.8%,-41.2%,3%,-4.8%
C=C(C)C(=O)O[C@H]1CC2=C[C@@H](C[C@@]3(C)O[C@@H]3[C@H]3OC(=O)C(=C)[C@@H]31)OC2=O,-8.35%,10.1%,22.2%,6.4%,-10%,-5.15%
Oc1cc(-c2ccc(Cl)cc2)cn2c1nc1ccccc12,-13.3%,-23.8%,-38.5%,-24.1%,-5.75%,-50%
O=C(CCCc1ccc([N+](=O)[O-])cc1)c1ccccc1,-5.85%,-5.55%,1.2%,-28.4%,3.5%,-4.65%
O=c1cc(NCc2c(Cl)cccc2[N+](=O)[O-])[nH]c(=O)[nH]1,-8.8%,37.5%,14.7%,-7.9%,15%,-5.3%
O=C1CSc2nc3c(Cl)cc(Cl)cc3c(=O)n21,15.7%,24.6%,54.1%,8.2%,30.2%,46.1%
CC(=O)OCC1OC(OCC(OC(C)=O)C(OC(C)=O)C(OC(C)=O)c2cnn(-c3ccccc3)n2)C(OC(C)=O)C(OC(C)=O)C1OC(C)=O (stereo unspecified),1.35%,0.2%,2.65%,-15.2%,12.4%,6.5%
Nc1ccc2c(c1)C(=O)N(OS(=O)(=O)c1ccccc1)C2=O,55%,39%,41.2%,41%,35%,47.2%
Cc1cccc(N=C2NC(=O)C(CC(=O)Nc3ccc(Cl)cc3C)S2)c1 (stereo unspecified),0.05%,-1.9%,1.95%,3.55%,8.15%,3%
CCCCCCCCCCCCCCCCCC[N+]1(C)CCOCC1,99.2% (active),99.5% (active),99.1% (active),98.7% (active),99.2% (active),99.5% (active)
Clc1ccccc1C1Nc2ccccc2S1 (stereo unspecified),39.7%,17.6%,48.2%,-7.75%,13.3%,38.2%
COc1cccc(C(F)(F)F)c1,-3.1%,10.3%,-10.3%,-6.85%,19.4%,-13%

SMILES,growth inhibition [1],growth inhibition [2],growth inhibition [3],growth inhibition [4],growth inhibition [5],growth inhibition [6]
O=Cc1ccccc1COC(=O)c1cc(C(=O)OCc2ccccc2C=O)c(C(=O)OCc2ccccc2C=O)cc1C(=O)OCc1ccccc1C=O,13.9%,7.15%,-14.2%,-2.8%,-4.9%,5.25%
C/C=C/C(C/C=C(\C)CO[Si](C)(C)C(C)(C)C)O[Si](C)(C)C(C)(C)C (stereo unspecified),1.1%,-14.5%,-6.45%,-8.45%,4.9%,2.95%
O=C(O)C(C1=CCCCC1)C1(O)CCCCC1 (stereo unspecified),-9.15%,-5.45%,17.6%,-5.85%,-0.65%,12.7%
CN(C)c1ccc(/C=C/c2ccnc3c(N)cccc23)cc1,-3.95%,-8.85%,-14.4%,-12.8%,-10.9%,3.8%
Cn1nc(-c2cccc(-c3nn(C)c(=NCCO)s3)n2)sc1=NCCO,-29.8%,-25.4%,-51%,-6.7%,-28.1%,-40.6%
O=C1c2cc([N+](=O)[O-])ccc2-c2c(F)cccc21,5.5%,8.25%,-1%,-32%,10.2%,4.1%
COc1ccc(C2=C(Cl)c3cc(OC)c(OC)cc3C2Cl)cc1OC (stereo unspecified),41.5%,18.6%,21.9%,26.9%,-6.15%,17.4%
CCOC(=O)c1cnc(=S)n(CCC(C)C)c1N,-11.2%,8.25%,12.7%,-40.5%,2.9%,4.95%
C[C@@]12CCC3C1C=C1C(=O)c4cc(O)ccc4C(=O)[C@]1(O2)[C@@]3(C)C=O,-10.7%,2%,78.8% (active),51.1%,76.3% (active),89.7% (active)
COC(=O)/C=C(/Nc1ccccc1C(=O)O)C(=O)OC,-5.55%,20.1%,-5.15%,2.85%,-16.1%,-21.1%
COC(=O)c1ccc(NCc2cc(O)ccc2O)cc1O,88.5% (active),90.5% (active),83.7% (active),67.7%,84.8% (active),91.5% (active)
O=C1C(=O)c2ccccc2C(O)=C1Cc1ccccc1,-15.2%,13.8%,-11.9%,7.5%,-36.8%,1.85%
CCCNC1=C(C(=O)OCC)C(=O)CO1,-12.4%,-20.7%,3.55%,15.6%,-2.4%,0.1%
CC(O)CNCC(C)(C)N (stereo unspecified),-4.6%,-4.65%,-4.8%,-7.5%,3.15%,-1.95%
Cc1ccc(S(=O)(=O)Oc2c(Cl)c(Cl)c(Cl)c(Cl)c2Cl)cc1,-9.5%,-10.1%,2.2%,-15.3%,9.5%,5%
O=C(c1cccc(C(=O)N(c2ccccc2)C2CCCCC2)c1)N(c1ccccc1)C1CCCCC1,-2.65%,-6.35%,-1.55%,-6.65%,-1.3%,-27.9%
Cc1ccc(S(=O)(=O)Nc2ccccc2-c2nc3c(Cl)ccc(Cl)c3c(=O)o2)cc1,33.6%,0.15%,41.5%,-10.3%,-5.45%,10.7%
CCCCC(CC)COCCC(=O)O (stereo unspecified),-9.55%,-8.55%,-4.25%,-55.9%,-19.8%,-18.8%
COc1ccc([N+](=O)[O-])cc1NS(=O)(=O)c1ccc(NC(C)=O)cc1,1.6%,18.7%,-5.55%,-1.25%,23.8%,-19%
CCOC(=O)C1CC(=O)N(Cc2ccccc2)C(=O)N1 (stereo unspecified),-11.1%,1.8%,-17.6%,-16.9%,22.1%,-3.5%
